This passage reports Potency, viability change, negative = cytotoxic and activity change, negative = cytotoxicity results from PubChem BioAssay (Tox21).

SMILES strings stand for the structures. Records with an inconclusive call do not appear. A number with no mark means an inactive call. Activity calls are given as the source filed them. Calls follow the shape of the dose curve; as a rule, active = well fitted cell-killing curve with a large enough effect in the repeat runs; inconclusive = weak or mixed curves, or effect the other way; inactive = flat fitted curve, though single readings scatter.

The nature of assay [1]: cAMP Responsive Elements (CRE) small molecule antagonists, cell-based qHTS assay: qHTS cell viability counter screen (AID 2060913). Also: nearly all actives have a fitted effect of over 40% in size. The method, boiled down:
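Viability of NKH477-stimulated (0.25 uM final) CRE-bla HEK293T cells is measured by CellTiter-Glo luminescence following 3 hrs compound exposure at 37 C.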
In general terms: qHTS replaces the single test concentration by a dilution series.

Assay [2] in a line: cAMP Responsive Elements (CRE) small molecule agonists, cell-based qHTS assay: qHTS cell viability counter screen (AID 2060914). Also: nearly all actives have a fitted effect of over 50% in size. Summed up:
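Cytotoxicity was measured as ATP luminescence (CellTiter-Glo, 30 min at room temperature) in the same wells as the CRE-bla FRET read-out. HEK293T CRE-bla cells had 3 h compound exposure at 37C/5% CO2.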
% is scaled to controls: 0 for no effect and ±100 for the full control effect; potency is read from the fitted curve at half-maximal effect.

In the case of `CCc1ccc2c(c1)C(=O)c1ccccc1C2=O`, the Potency entry in assay [1] and in assay [2] was “inactive” each time.
Consider `CCC(O)CO` (stereo not given), for which the Potency entry in assay [1] and in assay [2] was “inactive” in each case.
In the case of `CN(C)CCCCCCN(C)C`, the Potency result in assay [1] and in assay [2] was “inactive” in each case.
Regarding `CC(C)(C)CC(C)(C)N`, the Potency entry in assay [1] and in assay [2] was “inactive” throughout.
`CN(C)N=Nc1ccccc1`: the Potency entry in assay [1] and in assay [2] was “inactive” each time.
As to `F[Si-2](F)(F)(F)(F)F`, the Potency entry in assay [1] and in assay [2] was “inactive” each time.
`CCOc1ccc2nc(S(N)(=O)=O)sc2c1`: the Potency entry in assay [1] and in assay [2] was “inactive” in each case.
As for `C=CCSCC1Nc2cc(Cl)c(S(N)(=O)=O)cc2S(=O)(=O)N1` (stereo not given), the Potency result in assay [1] and in assay [2] was “inactive” in each case.
In the case of `CCCCOC(=O)c1ccccc1`, the Potency result in assay [1] and in assay [2] was “inactive” in each case.
On to `COc1ccc2c(c1OC)C(=O)O[C@@H]2[C@H]1c2c(cc3c(c2OC)OCO3)CCN1C`, for which the Potency result in assay [1] and in assay [2] was “inactive” throughout.
As to `CN1C(C)(C)CC(O)CC1(C)C`, the Potency result in assay [1] and in assay [2] was “inactive” in each case.
Take `O=C(O)C(c1ccc(Cl)cc1)c1ccc(Cl)cc1`: the Potency result in assay [1] and in assay [2] was “inactive” each time.
On to `CN(C)[C@@H]1C(=O)C(C(N)=O)=C(O)[C@@]2(O)C(=O)C3=C(O)c4c(O)ccc(Cl)c4[C@@H](O)[C@H]3C[C@@H]12`, for which the Potency result in assay [1] and in assay [2] was “inactive” each time.
With `CN1CCN(c2cc3c(nn2)Oc2ccccc2N3C)CC1`, the viability change, negative = cytotoxic in assay [1] is 4.41% [at 18.9 µM]. Moreover, the activity change, negative = cytotoxicity in assay [2] was 1.04% [at 18.9 µM].
For the molecule `O=C(C(=O)c1ccco1)c1ccco1`, the Potency result in assay [1] and in assay [2] was “inactive” throughout.
As to `COc1nc(C)nc(Cl)c1NC1=NCCN1`, the Potency entry in assay [1] and in assay [2] was “inactive” each time.
For the molecule `Cc1c(C)c2c(c(C)c1OC(=O)CCC(=O)OCCO)CC[C@@](C)(CCC[C@H](C)CCC[C@H](C)CCCC(C)C)O2`, the Potency result in assay [1] is “inactive”. Also, in assay [2], the Potency was 26.6 µM (active).
For `FC1(F)C(F)(F)C(F)(F)C2(F)C(F)(F)C(F)(F)C(F)(F)C(F)(F)C2(F)C1(F)F` (stereo not given) the same measures were “inactive” and “inactive”.
For `O=C(Nc1ncc([N+](=O)[O-])s1)c1cccs1`, in that order: 21.1 µM (active) and 11.9 µM (active).
For the molecule `Cc1ccccc1C(OCCN(C)C)c1ccccc1` (stereo not given), the Potency result in assay [1] and in assay [2] was “inactive” throughout.
Turning to `O=C(O)CCc1nc2ccccc2[nH]1`, the Potency entry in assay [1] and in assay [2] was “inactive” in each case.
Turning to `CCn1nc(C)c2c1C(=O)NCC(c1ccc(O)cc1)=N2`, the Potency entry in assay [1] and in assay [2] was “inactive” each time.
Consider `CCCc1ccc(OC)cc1`, for which the Potency result in assay [1] and in assay [2] was “inactive” throughout.
As to `CC(C)c1ccccc1O`, the Potency entry in assay [1] and in assay [2] was “inactive” throughout.
As to `BrCCOc1ccccc1`, the Potency entry in assay [1] and in assay [2] was “inactive” each time.
Regarding `C[n+]1ccn(CCO)c1`, the Potency entry in assay [1] and in assay [2] was “inactive” throughout.
Turning to `C/C=C/C(=O)C1=C(C)C=CCC1(C)C`, the Potency entry in assay [1] and in assay [2] was “inactive” throughout.
`COc1cc(C(C)C)ccc1C`: the viability change, negative = cytotoxic in assay [1] was 0.655% [at 18.9 µM]. For the same molecule, the activity change, negative = cytotoxicity in assay [2] is -11.5% [at 18.9 µM].
As for `O=S(=O)(O)c1ccc(O)c2ncccc12`, the Potency entry in assay [1] and in assay [2] was “inactive” in each case.
As for `CN1CCN(C2Cc3ccccc3Sc3ccc(Cl)cc32)CC1` (stereo not given), the Potency result in assay [1] and in assay [2] was “inactive” each time.
For `O=Cc1ccccc1O`, the Potency result in assay [1] and in assay [2] was “inactive” throughout.
For `CCN(CCC#N)c1ccccc1`, the Potency entry in assay [1] and in assay [2] was “inactive” each time.
Turning to `CN(C)C(=O)NC1(c2ccccc2)CCN(CCC[C@]2(c3ccc(Cl)c(Cl)c3)CCCN(C(=O)c3ccccc3)C2)CC1`, the viability change, negative = cytotoxic in assay [1] is -0.11% [at 18.9 µM]. Moreover, the activity change, negative = cytotoxicity in assay [2] was -0.87% [at 18.9 µM].
With `CC1(C)O[C@@H]2C[C@H]3[C@@H]4C[C@H](F)C5=CC(=O)C=C[C@]5(C)[C@H]4[C@@H](O)C[C@]3(C)[C@]2(C(=O)CO)O1`, the Potency entry in assay [1] and in assay [2] was “inactive” each time.
As to `CC(=O)c1nccs1`, the Potency result in assay [1] and in assay [2] was “inactive” in each case.
On to `O=c1cc[nH]cc1`, for which the Potency entry in assay [1] and in assay [2] was “inactive” each time.
On to `CC(C)C(=O)O`, for which the Potency entry in assay [1] and in assay [2] was “inactive” each time.
As to `Cc1ncc(CSSCc2cnc(C)c(O)c2CO)c(CO)c1O`, the Potency result in assay [1] and in assay [2] was “inactive” in each case.
In the case of `CCNC(=O)N1CCN(CCCC(c2ccc(F)cc2)c2ccc(F)cc2)CC1`, the Potency result in assay [1] and in assay [2] was “inactive” in each case.
In the case of `NC(=Nc1ccccc1)Nc1ccccc1`, the Potency entry in assay [1] and in assay [2] was “inactive” in each case.
For `C1=Cc2ccccc2C1`, the Potency entry in assay [1] and in assay [2] was “inactive” in each case.
As to `C1CCCNCCC1`, the Potency entry in assay [1] and in assay [2] was “inactive” throughout.
For the molecule `O=C(CCCN1CCN(c2ccc(F)cc2)CC1)NC1c2ccccc2CSc2ccccc21` (stereo not given), the Potency entry in assay [1] and in assay [2] was “inactive” each time.
Turning to `CC(C)c1cccc(C(C)C)c1`, the Potency result in assay [1] and in assay [2] was “inactive” throughout.
For `C/C=C/C(=O)C1=C(C)CCCC1(C)C`, the Potency entry in assay [1] and in assay [2] was “inactive” in each case.
Regarding `CCN(CC)C(=O)/C(C#N)=C/c1cc(O)c(O)c([N+](=O)[O-])c1`, the Potency result in assay [1] and in assay [2] was “inactive” each time.
Turning to `O=C1c2c(O)cccc2Cc2cccc(O)c21`, the Potency result in assay [1] and in assay [2] was “inactive” throughout.
Take `CCC(=O)O`: the Potency entry in assay [1] and in assay [2] was “inactive” in each case.
`CC(C)C(=O)c1ccccc1`: the Potency entry in assay [1] and in assay [2] was “inactive” each time.
Turning to `Nc1nc(-c2ccc([N+](=O)[O-])cc2)cs1`, the Potency result in assay [1] and in assay [2] was “inactive” throughout.
On to `C[C@H]1[C@@H](c2ccccc2)NC(=O)N1C`, for which the Potency result in assay [1] and in assay [2] was “inactive” each time.
Turning to `CC[N+](C)(CC)CCOC(=O)C(O)(c1ccccc1)C1CCCCC1` (stereo not given), the Potency result in assay [1] and in assay [2] was “inactive” in each case.
Turning to `CCC=O`, the Potency result in assay [1] and in assay [2] was “inactive” each time.
As to `O=C1NC2NC(=O)NC2N1` (stereo not given), the Potency entry in assay [1] and in assay [2] was “inactive” throughout.
For `Cc1cccc(C(C)(C)C)c1O`, the Potency entry in assay [1] and in assay [2] was “inactive” each time.
